Test results as given in PubChem BioAssay.
The source made the active and inactive calls. Unless noted, no rule for the calls is given here.

How the values were obtained:
[1] = compound effects on lung adenocarcinoma cell viability – A549, calcein-AM fluorescence, 48 h, basal, profiling panel (AID 1162); settings: higher = more signal; also: test concentration not given here
[2] = compound effects on differentiated 3T3-L1 adipocyte viability – cell-based, 3T3-L1 adipocytes, calcein-AM fluorescence, 48 h, basal, profiling panel (AID 1163); settings: 3T3-L1 adipocytes viability, higher = more signal; also: test concentration not given here
[3] = compound effects on hepatocellular carcinoma cell viability – HepG2, calcein-AM fluorescence, 48 h, basal, profiling panel (AID 1164); settings: higher = more signal; also: test concentration not given here
[4] = compound effects on multiple myeloma cell viability – MM1S, calcein-AM fluorescence, 48 h, basal, profiling panel (AID 1165); settings: higher = more signal;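 also: viability of MM1S multiple myeloma cells under basal unstimulated conditions; test concentration not given here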
[5] = calcein-AM signal in unstimulated myeloma cells – cell-based, calcein-AM fluorescence, 48 h, PK04 Diversity Set, profiling panel (AID 1166); settings: RPMI8226 myeloma viability, higher = more signal;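 also: cells grown under basal conditions without added stimulus; test concentration not given here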
[6] = JC-1 mitochondrial signal, unstimulated HepG2 cells – cell-based, JC-1 fluorescence, 24 h, 100 nL compound, profiling panel (AID 1167); settings: HepG2 mitochondrial potential, higher = more signal; also: test concentration not given here
[7] = JC-1 mitochondrial signal, unstimulated adipocytes – cell-based, JC-1 fluorescence, 3T3-L1 adipocytes, 24 h, 100 nL compound, profiling panel (AID 1168); settings: JC-1 mitochondrial fluorescence, higher = more signal, called active from +8 up or from −8 down; also: test concentration not given here
[8] = JC-1 mitochondrial signal, unstimulated myeloma cells – cell-based, JC-1 fluorescence, RPMI8226, 24 h, 100 nL compound, profiling panel (AID 1169); settings: JC-1 mitochondrial potential fluorescence, higher = more signal; also: test concentration not given here
[9] = JC-1 mitochondrial signal, unstimulated MM1S myeloma – cell-based, JC-1 fluorescence, 24 h, 100 nL compound, profiling panel (AID 1170); settings: MM1S mitochondrial potential, higher = more signal; also: test concentration not given here
[10] = resazurin metabolic signal in A549 cells – cell-based, resazurin fluorescence, 24 h, PK04 Diversity Set, profiling panel (AID 1171); settings: A549 viability, higher = more signal, called active from +8 up or from −8 down; also: test concentration not given here
[11] = resazurin metabolic signal in HepG2 cells – cell-based, resazurin fluorescence, 24 h, PK04 Diversity Set, profiling panel (AID 1172); settings: HepG2 viability, higher = more signal; also: test concentration not given here
[12] = budding yeast growth changes without added modifier – OD600, strain BY4716, 24 h, basal condition, primary screen (AID 1173); settings: S. cerevisiae BY4716 growth, OD600, 24 h; higher = more signal, called active from +8 up or from −8 down
[13] = viability profiling in MM1S myeloma cells – cell-based, resazurin fluorescence, basal, 24 h, PK04 Diversity Set, profiling panel (AID 1174); settings: higher = more signal, called active from +8 up or from −8 down; also: test concentration not given here
[14] = target: Dihydroorotate dehydrogenase (quinone), mitochondrial (Plasmodium falciparum (isolate 3D7)) (UniProt Q08210); experiment: inhibition of P. falciparum DHODH – biochemical, C-terminal His tag, absorbance 600 nm, primary screen (AID 1175); settings: PfDHODH enzyme, DCIP absorbance 600 nm; higher = more signal, called active from +8 up or from −8 down;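 also: recombinant parasite enzyme with a five histidine tag at its C terminus; test concentration not given here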
Chain of Dihydroorotate dehydrogenase (quinone), mitochondrial (Plasmodium falciparum (isolate 3D7)) (Q08210 whole entry, looked up): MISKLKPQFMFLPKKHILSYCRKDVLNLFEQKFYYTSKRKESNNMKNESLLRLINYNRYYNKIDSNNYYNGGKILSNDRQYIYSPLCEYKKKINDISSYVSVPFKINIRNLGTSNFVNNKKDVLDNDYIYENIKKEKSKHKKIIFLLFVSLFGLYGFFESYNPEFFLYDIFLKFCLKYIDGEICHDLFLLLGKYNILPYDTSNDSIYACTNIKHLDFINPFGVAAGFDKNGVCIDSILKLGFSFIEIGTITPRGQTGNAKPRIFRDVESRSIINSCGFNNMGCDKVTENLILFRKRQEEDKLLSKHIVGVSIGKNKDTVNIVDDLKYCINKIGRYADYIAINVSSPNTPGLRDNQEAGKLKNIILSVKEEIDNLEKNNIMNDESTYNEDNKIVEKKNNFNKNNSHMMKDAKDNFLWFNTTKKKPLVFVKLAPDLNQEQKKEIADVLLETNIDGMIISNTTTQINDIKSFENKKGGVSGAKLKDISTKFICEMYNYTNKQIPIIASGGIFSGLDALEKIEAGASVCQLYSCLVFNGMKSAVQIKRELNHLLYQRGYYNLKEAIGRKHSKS

[15] = inhibition of PAO1 biofilm formation – strain PAO1, LB-PBS medium, absorbance 600 nm, primary screen (AID 1176); also: test concentration not given here; settings: P. aeruginosa PAO1 growth/biofilm, A600, 12 h; higher = more signal
[16] = growth modulation of vineyard yeast isolate – strain RM11-1a, OD600, basal, 24 h, primary screen (AID 1177);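 also: cultures grown under basal conditions with no added stressor; test concentration not given here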; settings: S. cerevisiae RM11-1a growth, OD600, 24 h; higher = more signal, called active from +8 up or from −8 down
[17] = growth of efflux-deficient E. coli DRC39 – strain DRC39, OD650, 24 h, E. coli filamentation inducers, primary screen (AID 1178);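 also: growth measured as culture turbidity by optical density at 650 nm; test concentration not given here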; settings: E. coli DRC39 acrAB, higher = more signal, called active from +8 up or from −8 down
[18] = growth of efflux-deficient E. coli DRC39 – strain DRC39, OD650, 48 h, E. coli filamentation inducers, primary screen (AID 1179);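 also: screen aims at cell division blockers that make cells filament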; settings: E. coli DRC39 delta-acrAB growth, higher = more signal, called active from +8 up or from −8 down
[19] = viability profiling in RPMI8226 myeloma cells – cell-based, resazurin fluorescence, basal, 24 h, PK04 Diversity Set, profiling panel (AID 1180); settings: higher = more signal;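 also: RPMI8826 multiple myeloma cell line at 5000 cells per well; test concentration not given here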
[20] = target: E3 ubiquitin-protein ligase XIAP (Homo sapiens) (UniProt P98170); experiment: small molecules binding XIAP protein – biophysical, small-molecule microarray, fluorescence 635 nm, primary screen (AID 1181); settings: higher = more signal;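 also: score merges 667 nm emission and signal to noise over triplicate slides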
Chain of E3 ubiquitin-protein ligase XIAP (Homo sapiens) (P98170 whole entry, looked up): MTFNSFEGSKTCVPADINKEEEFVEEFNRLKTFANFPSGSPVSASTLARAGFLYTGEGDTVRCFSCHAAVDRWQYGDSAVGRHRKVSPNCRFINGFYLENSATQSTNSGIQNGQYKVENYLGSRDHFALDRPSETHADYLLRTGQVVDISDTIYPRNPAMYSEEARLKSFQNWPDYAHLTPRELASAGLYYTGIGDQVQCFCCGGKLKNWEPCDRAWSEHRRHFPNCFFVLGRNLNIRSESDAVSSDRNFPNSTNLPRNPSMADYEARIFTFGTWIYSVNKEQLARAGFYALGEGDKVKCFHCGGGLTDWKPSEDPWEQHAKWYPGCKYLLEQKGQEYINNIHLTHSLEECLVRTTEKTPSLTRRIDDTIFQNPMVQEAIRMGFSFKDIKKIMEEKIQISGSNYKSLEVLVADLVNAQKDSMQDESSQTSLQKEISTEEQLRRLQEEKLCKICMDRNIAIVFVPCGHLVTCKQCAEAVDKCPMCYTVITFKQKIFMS

SMILES	z-score [1]	z-score [2]	z-score [3]	z-score [4]	z-score [5]	z-score [6]	z-score [7]	z-score [8]	z-score [9]	z-score [10]	z-score [11]	z-score [12]	z-score [13]	composite z-score [14]	z-score [15]	z-score [16]	z-score [17]	z-score [18]	z-score [19]	composite z-score [20]
O=[N+]([O-])c1ccc(C[n+]2ccc(-c3ccc(CO)cc3)cc2)o1	0.0994	0.511	-1.19	0.266	-1.19	-1.48	-0.886 (inactive)	0.187	-0.425	-0.335 (inactive)	-0.216	-5.16 (inactive)	-0.979 (inactive)	-1.94 (inactive)	0.503 (inactive)	-0.0644 (inactive)	-1.11 (inactive)	-0.495 (inactive)	-0.904	-0.0047
C[N+](C)(C)CCCCNC(=O)[C@H]1C[C@H]2C(=O)NCC(=O)N2[C@H]1c1ccc(O)cc1	-0.143	-0.811	0.658	0.519	0.124	0.227	-0.12 (inactive)	-0.797	-0.988	-1.02 (inactive)	-0.103	0.105 (inactive)	-0.511 (inactive)	-29.2 (active)	0.28 (inactive)	-0.279 (inactive)	0.703 (inactive)	1.35 (inactive)	-0.253	-0.17
CN(C)CCCCNC(=O)[C@H]1C[C@H]2C(=O)N[C@@H](CCCC[N+](C)(C)C)C(=O)N2[C@H]1c1cccc(OCCO)c1	-0.532	0.067	-0.491	-0.845	0.54	-1.18	-0.333 (inactive)	-0.674	-0.448	0.0625 (inactive)	0.49	0.168 (inactive)	0.505 (inactive)	-0.119 (inactive)	1.06 (inactive)	-0.557 (inactive)	-0.163 (inactive)	-0.853 (inactive)	-0.0588	-0.243
C[C@@]1([C@@H](NC(=O)c2cccs2)c2ccc(-c3ccccc3)cc2)C[C@H]1C1CCCCC1	-1.23	0.437	-0.644	-2.17	-4.43	-0.734	0.395 (inactive)	-0.843	-1.09	2.26 (inactive)	0.133	0.774 (inactive)	-0.0911 (inactive)	-3.3 (inactive)	2.3 (inactive)	0.548 (inactive)	0.0767 (inactive)	-0.483 (inactive)	0.689	0.246
